The source of these data is PMC10812921, “Transcriptional Coactivator BOB1 (OBF1, OCA-B) Modulates the Specificity of DNA Recognition by the POU-Domain Factors OCT1 and OCT2 in a Monomeric Configuration”.

POU1 (OCT1 POU domain), sequence (P14859 260-458): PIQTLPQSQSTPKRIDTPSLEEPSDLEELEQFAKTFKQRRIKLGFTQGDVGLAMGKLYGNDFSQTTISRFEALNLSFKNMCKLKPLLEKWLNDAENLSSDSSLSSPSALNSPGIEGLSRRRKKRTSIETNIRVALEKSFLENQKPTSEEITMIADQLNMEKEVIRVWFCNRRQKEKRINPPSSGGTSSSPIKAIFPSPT

This assay has as its target POU1 (OCT1 POU domain) (human, UniProt P14859 260-458). Briefly: EMSA-SELEX-seq; no BOB1; 20 mM Tris-HCl pH 7.6, 140 mM NaCl, 10% glycerol, 0.5 mM EDTA, 0.05% Triton X-100, 0.1 mg/mL BSA, 0.1 mg/mL poly(dI-dC), 5 mM DTT, room temperature, 20 min; high values mean tight binding. The settings on record: protein: recombinant; dsDNA, one strand shown. A digest of the protocol: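 Binding preference is reported as the percentage of sequenced 8-mers that match a motif pattern. Tagged POU-domain proteins were made in E. coli BL21, purified under denaturing conditions and renatured. A 30 ng portion was combined with 300 ng of a PCR-amplified double-stranded random 35-nt library, with or without 28 ng coactivator protein, in 20 μL Tris–HCl pH 7.6 binding buffer for 20 min at RT. Complex bands were excised from native 6% PAGE, eluted and PCR-amplified over four rounds before Illumina sequencing.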
Regarding AAAGCAAT, the binding signal was 0.05 % of ANNNNAAN 8-mers.

Regarding ATGTCAAT, the binding signal is 0.0828 % of ANNNNAAN 8-mers.

Consider ATCCTAAA, for which the binding signal is 0.0267 % of ANNNNAAN 8-mers.

As to AAAATAAA, the binding signal was 0.153 % of ANNNNAAN 8-mers.

Turning to ACCAGAAT, the binding signal is 0.032 % of ANNNNAAN 8-mers.

With ATAGAAAT, the binding signal is 0.0782 % of ANNNNAAN 8-mers.

Consider AACCTAAG, for which the binding signal is 0.0256 % of ANNNNAAN 8-mers.

Consider AGAGTAAA, for which the binding signal is 0.0564 % of ANNNNAAN 8-mers.

Consider AGCCAAAC, for which the binding signal was 0.0194 % of ANNNNAAN 8-mers.

For AGCCAAAG, the binding signal was 0.0286 % of ANNNNAAN 8-mers.

As for AAGGCAAT, the binding signal was 0.0519 % of ANNNNAAN 8-mers.

With AAGCCAAA, the binding signal is 0.0305 % of ANNNNAAN 8-mers.

In the case of ATAGTAAT, the binding signal was 0.116 % of ANNNNAAN 8-mers.

For ACGGCAAC, the binding signal was 0.0141 % of ANNNNAAN 8-mers.

With AGAAAAAC, the binding signal was 0.04 % of ANNNNAAN 8-mers.

Consider ACCCAAAG, for which the binding signal is 0.0198 % of ANNNNAAN 8-mers.

As to ACAATAAA, the binding signal was 0.0481 % of ANNNNAAN 8-mers.

On to ATGACAAG, for which the binding signal was 0.0404 % of ANNNNAAN 8-mers.

As for ACTGCAAA, the binding signal is 0.0416 % of ANNNNAAN 8-mers.

In the case of ATACCAAA, the binding signal is 0.0397 % of ANNNNAAN 8-mers.

Consider ACCACAAA, for which the binding signal is 0.0141 % of ANNNNAAN 8-mers.

In the case of AGTTGAAG, the binding signal was 0.0355 % of ANNNNAAN 8-mers.

Turning to AACCAAAA, the binding signal is 0.0522 % of ANNNNAAN 8-mers.

Regarding ATGTGAAC, the binding signal is 0.0374 % of ANNNNAAN 8-mers.

For AGCCGAAC, the binding signal was 0.0133 % of ANNNNAAN 8-mers.

With ACTAAAAA, the binding signal is 0.0439 % of ANNNNAAN 8-mers.

ACGATAAA: the binding signal is 0.037 % of ANNNNAAN 8-mers.

Take AGCTTAAA: the binding signal is 0.037 % of ANNNNAAN 8-mers.

For the sequence AAGCTAAA, the binding signal is 0.0347 % of ANNNNAAN 8-mers.

Turning to AGCAGAAC, the binding signal is 0.0179 % of ANNNNAAN 8-mers.

On to AGCTCAAT, for which the binding signal was 0.037 % of ANNNNAAN 8-mers.

In the case of AGCAGAAG, the binding signal is 0.0233 % of ANNNNAAN 8-mers.

Regarding AGCACAAG, the binding signal was 0.0168 % of ANNNNAAN 8-mers.

In the case of ACCGCAAT, the binding signal is 0.0164 % of ANNNNAAN 8-mers.

Take AAAAAAAT: the binding signal was 0.13 % of ANNNNAAN 8-mers.

Turning to AAGTCAAC, the binding signal was 0.0256 % of ANNNNAAN 8-mers.

For the sequence AGGATAAC, the binding signal was 0.0263 % of ANNNNAAN 8-mers.

In the case of ATCGAAAG, the binding signal is 0.0294 % of ANNNNAAN 8-mers.

On to ACGTGAAG, for which the binding signal is 0.0259 % of ANNNNAAN 8-mers.
